According to PubChem BioAssay AID1159580 (chemical genetic matrix, 2015):
“And” between values parts separate entries of the source, which are not always exact repeats. Identical values can stand only once. In all, about 5,500 compounds went through this assay and about 2,000 (36%) were called active. About 18% were inconclusive and are not listed. The list shows a part of the results. A number with no mark means an inactive call. No stated cut-off is given here; in the data, active means normalized growth mostly below about 0.91 (no sharp cut-off); inconclusive means no clear call, values can overlap the other calls; inactive means mostly above about 0.92.

Assay: chemical genetic growth profiling, strain panel (AID 1159580);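 further: tested at 20 µM; growth read once vehicle control cultures reached saturation at 30 °C; 1 = growth at the plate median or of vehicle wells; lower values mean less growth of the strain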
Conditions: S. cerevisiae deletion strains, growth OD

CC[C@@H](C(=O)C(C)[C@@H](O)[C@H](C)CCc1ccc(C)c(O)c1C(=O)O)C1OC(CC)(C2CC[C@](O)(CC)[C@H](C)O2)C[C@@H]1C (stereo partly drawn)
normalized growth (locus YAL013W, strain DEP1, hits give low values): 1.05
normalized growth (locus YAL021C, strain ccr4, hits give low values): 1.03
normalized growth (locus YAL026C, strain drs2, hits give low values): 0.949
normalized growth (locus YAL030W, strain snc1, hits give low values): 1.06
normalized growth (locus YBL061C, strain skt5, hits give low values): 1.06
normalized growth (locus YBR009C, strain hhf1, hits give low values): 1.01
normalized growth (locus YBR021W, strain FUR4, hits give low values): 1.16 [resistant] (active)
normalized growth (locus YBR023C, strain chs3, hits give low values): 1.06
normalized growth (locus YBR171W, strain sec66, hits give low values): 1.12 [resistant] (active)
normalized growth (locus YBR229C, strain ROT2, hits give low values): 1.04
normalized growth (locus YBR231C, strain swc5, hits give low values): 1.07
normalized growth (locus YBR279W, strain paf1, hits give low values): 1.06
normalized growth (locus YCL011C, strain gbp2, hits give low values): 1.06
normalized growth (locus YCL016C, strain dcc1, hits give low values): 1.05
normalized growth (locus YCL029C, strain bik1, hits give low values): 1.02
normalized growth (locus YCL061C, strain MRC1, hits give low values): 1.04
normalized growth (locus YCL069W, strain vba3, hits give low values): 1.08 [resistant] (active)
normalized growth (locus YCR088W, strain abp1, hits give low values): 1.07
normalized growth (locus YDL005C, strain med2, hits give low values): 1.08
normalized growth (locus YDL035C, strain GPR1, hits give low values): 0.978
normalized growth (locus YDL040C, strain nat1, hits give low values): 1.06
normalized growth (locus YDL074C, strain BRE1, hits give low values): 0.938
normalized growth (locus YDL101C, strain DUN1, hits give low values): 1.03
normalized growth (locus YDL134C, strain PPH21, hits give low values): 1.02
normalized growth (locus YDL185W, strain tfp1, hits give low values): 0.993
normalized growth (locus YDL192W, strain arf1, hits give low values): 1.01
normalized growth (locus YDR001C, strain nth1, hits give low values): 1.07
normalized growth (locus YDR069C, strain doa4, hits give low values): 1.02
normalized growth (locus YDR101C, strain arx1, hits give low values): 1.04
normalized growth (locus YDR137W, strain rgp1, hits give low values): 1.24 [resistant] (active)
normalized growth (locus YDR150W, strain NUM1, hits give low values): 1.05
normalized growth (locus YDR159W, strain sac3, hits give low values): 0.996
normalized growth (locus YDR162C, strain NBP2, hits give low values): 1.01
normalized growth (locus YDR195W, strain ref2): 1.05
normalized growth (locus YDR297W, strain sur2, hits give low values): 1.05
normalized growth (locus YDR318W, strain mcm21, hits give low values): 1.01
normalized growth (locus YDR334W, strain swr1, hits give low values): 1.08
normalized growth (locus YDR335W, strain msn5, hits give low values): 1.08
normalized growth (locus YDR388W, hits give low values): 1.02
normalized growth (locus YDR392W, strain spt3, hits give low values): 0.732 (active)
normalized growth (locus YDR502C, strain sam2, hits give low values): 1
normalized growth (locus YEL003W, strain gim4, hits give low values): 1.04
normalized growth (locus YEL037C, strain rad23, hits give low values): 1.07
normalized growth (locus YEL061C, strain CIN8 (second series), hits give low values): 1.08
normalized growth (locus YEL061C, strain CIN8, hits give low values): 1.02
normalized growth (locus YER015W, strain faa2, hits give low values): 1.06
normalized growth (locus YER016W, strain bim1, hits give low values): 1.05
normalized growth (locus YER110C, hits give low values): 1.02
normalized growth (locus YER111C, strain swi4, hits give low values): 1.07
normalized growth (locus YER155C, strain BEM2 (second series), hits give low values): 1.04
normalized growth (locus YER155C, strain BEM2, hits give low values): 1.13 [resistant] (active)
normalized growth (locus YER167W, strain BCK2, hits give low values): 1.02
normalized growth (locus YFR010W, strain ubp6, hits give low values): 1.06
normalized growth (locus YGL078C, strain dbp3, hits give low values): 0.998
normalized growth (locus YGL086W, strain mad1, hits give low values): 1.05
normalized growth (locus YGL167C, strain pmr1, hits give low values): 1.07
normalized growth (locus YGL173C, strain kem1, hits give low values): 1.04
normalized growth (locus YGL227W, strain vid30, hits give low values): 1.09 [resistant] (active)
normalized growth (locus YGL240W, strain doc1, hits give low values): 1.03
normalized growth (locus YGL248W, strain PDE1, hits give low values): 1.02
normalized growth (locus YGL253W, strain hxk2, hits give low values): 1.06
normalized growth (locus YGR135W, strain pre9, hits give low values): 0.981
normalized growth (locus YGR252W, strain gcn5, hits give low values): 0.967
normalized growth (locus YHR013C, strain ard1, hits give low values): 1.1
normalized growth (locus YHR027C, strain rpn1, hits give low values): 1.07
normalized growth (locus YHR030C, strain SLT2, hits give low values): 1.03 and 0.969
normalized growth (locus YHR079C, strain IRE1 (second series), hits give low values): 1.02
normalized growth (locus YHR079C, strain IRE1, hits give low values): 0.944
normalized growth (locus YHR094C, strain hxt1, hits give low values): 1.03
normalized growth (locus YHR129C, strain ARP1, hits give low values): 1.04
normalized growth (locus YHR142W, strain chs7, hits give low values): 1.08
normalized growth (locus YHR200W, strain rpn10, hits give low values): 1.02
normalized growth (locus YIL066C, strain RNR3, hits give low values): 1.02
normalized growth (locus YIL073C, strain SPO22, hits give low values): 0.988
normalized growth (locus YIL125W, strain kgd1, hits give low values): 1
normalized growth (locus YIR030C, strain dcg1, hits give low values): 1.03
normalized growth (locus YJL092W, strain hpr5, hits give low values): 1.06
normalized growth (locus YJL095W, strain BCK1 (second series), hits give low values): 1.06
normalized growth (locus YJL095W, strain BCK1, hits give low values): 1.02 and 0.976
normalized growth (locus YJL115W, strain asf1, hits give low values): 1.06
normalized growth (locus YJL129C, strain trk1, hits give low values): 0.976
normalized growth (locus YJL134W, strain LCB3, hits give low values): 1.04
normalized growth (locus YJL154C, strain vps35, hits give low values): 1.06
normalized growth (locus YJL164C, strain tpk1, hits give low values): 1.03
normalized growth (locus YJL166W, strain qcr8, hits give low values): 1.06
normalized growth (locus YJL168C, strain set2, hits give low values): 1.04
normalized growth (locus YJL187C, strain SWE1 (second series), hits give low values): 1.03
normalized growth (locus YJL187C, strain SWE1, hits give low values): 1.06
